In the antibiotic and cytotoxicity screens of Wong et al. (2023):
Screen size: about 39,000 compounds; about 3,300 (8.5%) were called active. The list comes from a sample in which actives are over-represented; it also holds similar structures and randomly drawn compounds.

The compounds below were run on HepG2 (assay: cytotoxicity call (relative viability < 0.9)). Conditions: 10 µM.

Row | SMILES | cytotoxicity call
1 | COc1ccc(NC(=O)Nc2cccc3c2O[C@H](CN(C)Cc2ccc(Oc4ccccc4)cc2)[C@H](C)CN([C@H](C)CO)C3=O)cc1 | inactive
2 | C[C@H](CO)N1C[C@H](C)[C@@H](CN(C)Cc2ccc(C(F)(F)F)cc2)OCCCC[C@H](C)Oc2ccc(NC(=O)CCC(F)(F)F)cc2C1=O | inactive
3 | C[C@@H]1CN([C@@H](C)CO)C(=O)c2cc(NC(=O)CCCCCC(=O)Nc3ccccc3N)ccc2O[C@H]1CN(C)Cc1ccccc1 | active
4 | C[C@H](CO)N1C[C@H](C)[C@@H](CN(C)C(=O)Nc2ccccc2)OCCCC[C@H](C)Oc2ccc(NC(=O)Nc3ccc(C(F)(F)F)cc3)cc2C1=O | inactive
5 | Cc1ccc(S(=O)(=O)Nc2cccc3c2O[C@@H](CN(C)C(=O)Nc2cccc4ccccc24)[C@@H](C)CN([C@@H](C)CO)C3=O)cc1 | inactive
6 | NNC(=O)c1cccc([N+](=O)[O-])c1 | inactive
7 | C[C@@H]1CN([C@@H](C)CO)C(=O)c2cccc(NS(=O)(=O)c3cn(C)cn3)c2O[C@@H]1CN(C)S(C)(=O)=O | inactive
8 | C[C@H]1CN([C@@H](C)CO)C(=O)Cc2cc(NC(=O)C3CC3)ccc2O[C@@H]1CN(C)S(=O)(=O)c1cn(C)cn1 | inactive
9 | C[C@@H]1CCCCO[C@@H](CN(C)S(C)(=O)=O)[C@@H](C)CN([C@H](C)CO)C(=O)c2cc(NS(=O)(=O)c3cccs3)ccc2O1 | inactive
10 | C[C@H](CO)N1C[C@H](C)[C@@H](CN(C)S(C)(=O)=O)Oc2c(cccc2N(C)C)C1=O | inactive
11 | COc1ccc([Si](C)(C)[C@@H]2[C@@H](CCn3cc([C@H](O)c4ccccc4)nn3)O[C@]3(C(=O)N(c4ccccc4)c4ccccc43)[C@H]2C)cc1 | inactive
12 | COc1ccc(NC(=O)Nc2ccc3c(c2)C(=O)N([C@H](C)CO)C[C@H](C)[C@@H](CN(C)Cc2ccncc2)OCCCC[C@@H](C)O3)cc1 | inactive
13 | C[C@H](CO)N1C[C@H](C)[C@H](CN(C)CC2CC2)OCCCC[C@H](C)Oc2ccc(NC(=O)Nc3ccc(C(F)(F)F)cc3)cc2C1=O | active
14 | CN(C)S(=O)(=O)N(C)c1ccccc1 | inactive
15 | C[C@@H]1CN([C@@H](C)CO)C(=O)c2cc(NC(=O)NC3CCCCC3)ccc2O[C@@H](C)CCCCO[C@@H]1CN(C)Cc1ccncc1 | inactive
16 | Cc1ccc(S(=O)(=O)N(C)C[C@H]2OCCCC[C@@H](C)Oc3ccc(NC(=O)C4CCCCC4)cc3C(=O)N([C@H](C)CO)C[C@H]2C)cc1 | inactive
17 | COc1ccccc1OC[C@@H](O)COC(N)=O | inactive
18 | C[C@@H]1CN([C@@H](C)CO)C(=O)c2cc(NC(=O)CCC(F)(F)F)ccc2O[C@H]1CN(C)Cc1ccc(Oc2ccccc2)cc1 | inactive
19 | C[C@@H]1CCCCO[C@H](CN(C)C(=O)CCCN(C)C)[C@H](C)CN([C@@H](C)CO)C(=O)c2cc(NC(=O)Nc3ccc(C(F)(F)F)cc3)ccc2O1 | inactive
20 | C[C@@H]1CN([C@@H](C)CO)C(=O)c2cc(NC(=O)NC3CCCCC3)ccc2O[C@@H](C)CCCCO[C@@H]1CN(C)CC1CCCCC1 | inactive
21 | C[C@@H]1CN([C@H](C)CO)C(=O)c2cc(NC(=O)Cc3cn(C)c4ccccc34)ccc2O[C@H]1CN(C)C(=O)Nc1cccc2ccccc12 | inactive

Row | SMILES | cytotoxicity call
22 | C[C@@H]1CN([C@@H](C)CO)C(=O)c2cc(NS(=O)(=O)c3ccc(F)cc3)ccc2O[C@H]1CN(C)Cc1ccc(Oc2ccccc2)cc1 | inactive
23 | COc1ccc(CN(C)C[C@H]2OCCCC[C@@H](C)Oc3ccc(NS(=O)(=O)c4ccc(OC)cc4)cc3C(=O)N([C@@H](C)CO)C[C@H]2C)cc1 | inactive
24 | N#Cc1c(Oc2ccc(F)c(NC(=O)Cc3cccc(C(F)(F)F)c3)c2)ccc2nc(NC(=O)C3CC3)sc12 | active
25 | COc1ccccc1C#Cc1ccc2c(c1)O[C@@H](CN(C)Cc1cccnc1)[C@H](C)CN([C@H](C)CO)S2(=O)=O | active
26 | NCC[C@@H](Cc1ccccc1)c1ccc2c(c1)OCO2 | inactive
27 | C[C@@H]1CCCCO[C@@H](CN(C)Cc2ccccc2)[C@@H](C)CN([C@H](C)CO)C(=O)c2cc(NC(=O)NC3CCCCC3)ccc2O1 | inactive
28 | CCCCN(CCCC)CC(O)c1cc(Cl)cc2c1-c1ccc(Cl)cc1C2=Cc1ccc(Cl)cc1 (stereo not given) | active
29 | C[C@@H]1CCCCO[C@@H](CN(C)C(=O)Nc2ccc(C(F)(F)F)cc2)[C@H](C)CN([C@@H](C)CO)C(=O)c2cc(NC(=O)Nc3ccc4c(c3)OCO4)ccc2O1 | inactive
30 | C=CCOC(=O)[C@@H]1[C@H]2C(=O)O[C@H](c3ccccc3)[C@H](c3ccccc3)N2[C@H](c2ccc(OCCOC(=O)[C@H]3C[C@H]4C(=O)N5CCC[C@H]5C(=O)N4[C@H]3c3ccc(O)cc3)cc2)[C@@]12C(=O)Nc1ccccc12 | inactive
31 | CO[C@@H]1CN(C)C(=O)c2cc(NC(=O)c3ccc(F)cc3)ccc2OC[C@H](C)N(C(=O)CN(C)C)C[C@@H]1C | inactive
32 | CO[C@@H]1CN(C)C(=O)c2cc(NC(=O)Nc3cccc(Cl)c3)ccc2OC[C@@H](C)N(C(=O)Nc2c(C)noc2C)C[C@@H]1C | inactive
33 | COc1ccc(NC(=O)Nc2ccc3c(c2)C(=O)N([C@@H](C)CO)C[C@H](C)[C@@H](CN(C)Cc2ccc(Cl)c(Cl)c2)OCCCC[C@@H](C)O3)cc1 | inactive
34 | COc1ccc2c3c(n(c2c1)C)[C@H](CO)N(C[C@]13CCN(CC1)Cc1cccc(c1)F)C(=O)Nc1ccc(cc1)F | active
35 | C[C@@H]1CN([C@@H](C)CO)S(=O)(=O)c2ccc(C3=CCCCC3)cc2O[C@@H]1CN(C)Cc1cncnc1 | inactive
36 | C[C@@H]1CN([C@H](C)CO)C(=O)Cc2cc(NC(=O)Nc3ccc4c(c3)OCO4)ccc2O[C@H]1CN(C)Cc1ccc(Cl)c(Cl)c1 | inactive
37 | Cc1cc2n(c(=O)c1C(N)=O)CCO2 | inactive
38 | C[C@@H]1CN([C@H](C)CO)C(=O)c2cc(NC(=O)NC3CCCCC3)ccc2O[C@@H](C)CCCCO[C@@H]1CN(C)S(=O)(=O)c1ccc(F)cc1 | inactive
39 | Cc1noc(C)c1S(=O)(=O)Nc1cccc2c1O[C@H](CN(C)S(=O)(=O)c1c(C)noc1C)[C@H](C)CN([C@@H](C)CO)C2=O | inactive
40 | C[C@H](CO)N1C[C@H](C)[C@@H](CN(C)Cc2ccc(-c3ccccc3)cc2)Oc2ccc(NC(=O)Nc3ccccc3)cc2CC1=O | active
41 | C[C@@H]1CCCCO[C@@H](CN(C)C(=O)CCC(F)(F)F)[C@H](C)CN([C@@H](C)CO)C(=O)c2cc(NC(=O)CCC(F)(F)F)ccc2O1 | inactive
42 | C[C@@H]1CCCCO[C@@H](CN(C)S(=O)(=O)c2cccs2)[C@@H](C)CN([C@@H](C)CO)C(=O)c2cc(NC(=O)Nc3ccc(C(F)(F)F)cc3)ccc2O1 | inactive

Row | SMILES | cytotoxicity call
43 | C[C@@H]1CN([C@@H](C)CO)C(=O)c2cc(C#Cc3ccccc3)cnc2O[C@@H]1CN(C)S(=O)(=O)c1ccccc1F | active
44 | [N-]=[N+]=NCCOCCNC(=O)CCCOc1ccc(CS(=O)c2nnc(-c3ccc(F)cc3)o2)nc1 (stereo not given) | active
45 | O=C1O[C@H](c2ccccc2)[C@H](c2ccccc2)N2[C@H]1[C@@H](C(=O)Nc1nc3ccccc3s1)[C@]1(C(=O)Nc3ccc(C#CC4(O)CCCCCC4)cc31)[C@H]2c1ccccc1OCCO | inactive
46 | C[C@H]1CCCCO[C@@H](CN(C)Cc2ccc3c(c2)OCO3)[C@@H](C)CN([C@@H](C)CO)C(=O)c2cc(NS(=O)(=O)c3ccccc3)ccc2O1 | inactive
47 | CCC(=O)N(C)C[C@H]1Oc2ncc(C#C[C@H](C)O)cc2C(=O)N([C@H](C)CO)C[C@@H]1C | inactive
48 | COc1ccc(S(=O)(=O)N(C)C[C@@H]2Oc3c(NC(=O)Nc4cccc5ccccc45)cccc3C(=O)N([C@@H](C)CO)C[C@H]2C)cc1F | inactive
49 | O=C(C[C@H]1C[C@@H]2c3cc(NC(=O)Cc4ccncc4)ccc3O[C@@H]2[C@@H](CO)O1)NCc1ccc2c(c1)OCO2 | inactive
50 | Cc1noc(C)c1S(=O)(=O)N(C)C[C@H]1Oc2c(NC(=O)C3CCCCC3)cccc2C(=O)N([C@H](C)CO)C[C@H]1C | inactive
51 | COC(=O)[C@@H](N)CS[C@H]1CCCCO1 | inactive
52 | Cc1cc(C)c2[nH]c3ccccc3c2n1 | active
53 | Cc1nc2ccccc2n1Cc1ccc(Cl)cc1 | active
54 | Cc1noc(C)c1S(=O)(=O)N(C)C[C@H]1Oc2ccc(NC(=O)C3CCCCC3)cc2CC(=O)N([C@H](C)CO)C[C@H]1C | inactive
55 | CC(C)(C)c1cc(CN)n[nH]1 | inactive
56 | C[C@@H]1CN([C@H](C)CO)C(=O)c2cc(NC(=O)Nc3ccccc3)ccc2O[C@@H](C)CCCCO[C@H]1CN(C)C(=O)NC1CCCCC1 | active
57 | C[C@H](CO)N1C[C@H](C)[C@@H](CN(C)C(=O)Nc2ccc3c(c2)OCO3)OCCCC[C@H](C)Oc2ccc(NC(=O)NC3CCCCC3)cc2C1=O | inactive
58 | C[C@@H]1CCCCO[C@@H](CN(C)C(=O)c2ccncc2)[C@H](C)CN([C@H](C)CO)C(=O)c2cc(NS(C)(=O)=O)ccc2O1 | inactive
59 | COc1ccc(NC(=O)Nc2ccc3c(c2)C(=O)N([C@@H](C)CO)C[C@@H](C)[C@H](CN(C)Cc2ccccc2)OCCCC[C@@H](C)O3)cc1 | inactive
60 | C[C@H]1C[C@@H]2[C@@H](C[C@@H]1C)N[C@@H]1C(=O)NC(=O)N[C@H]1N2C[C@H](O)[C@H](O)[C@H](O)CO | inactive
61 | Cc1ccc(S(=O)(=O)Nc2ccc3c(c2)C(=O)N([C@@H](C)CO)C[C@@H](C)[C@H](CN(C)C(=O)Nc2ccc(F)cc2)OCCCC[C@@H](C)O3)cc1 | inactive
62 | COc1ccc(NC(=O)Nc2ccc3c(c2)C(=O)N([C@H](C)CO)C[C@H](C)[C@H](CN(C)S(=O)(=O)c2ccc(F)cc2)OCCCC[C@@H](C)O3)cc1 | inactive
